# Source: article PMC8384837, “Expanding the binding specificity for RNA recognition by a PUF domain”
# Columns and labels:
# Assay in all cases: yeast three-hybrid, YBZ-1, SC-Leu-His + 0.5 mM 3-AT, 4 days
# Settings in all cases: tags: N-Gal4 AD-HA kept; label: inside an RPR1-promoter hybrid RNA with tandem MS2 sites; ssRNA
# PUM1 PUF domain R1-HMR = PUM1 PUF domain R1-HMR (Homo sapiens, UniProt Q14671 828-1176, S863H;R864M;Q867R)
# Method in brief: (§1)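 Sequencing with Illumina followed PCR amplification of the repeat regions from transformants grown four days on SC-Leu (input) or SC-Leu-His + 0.5 mM 3-AT (selection). The transformants were strain YBZ-1 with a LexA–MS2 coat fusion and a HIS3 reporter, carrying Pumilio-1 PUF domain libraries and matching RNA elements. The interaction score is the log change in variant frequency from input to selection, computed in log2 with a pseudocount of 1 for absent variants.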
# PUM1 PUF domain R5-DFT = PUM1 PUF domain R5-DFT (Homo sapiens, UniProt Q14671 828-1176, C1007D;R1008F;Q1011T)
# Method in brief: as §1
# PUM1 PUF domain R5-SVS = PUM1 PUF domain R5-SVS (Homo sapiens, UniProt Q14671 828-1176, C1007S;R1008V;Q1011S)
# Method in brief: as §1
# PUM1 PUF domain R5-DHA = PUM1 PUF domain R5-DHA (Homo sapiens, UniProt Q14671 828-1176, C1007D;R1008H;Q1011A)
# Method in brief: as §1
# PUM1 PUF domain R8-KYT = PUM1 PUF domain R8-KYT (Homo sapiens, UniProt Q14671 828-1176, N1122K;Q1126T)
# Method in brief: as §1
# PUM1 PUF domain R8-RNR = PUM1 PUF domain R8-RNR (Homo sapiens, UniProt Q14671 828-1176, N1122R;Y1123N;Q1126R)
# Method in brief: as §1
# PUM1 PUF domain R8-RFG = PUM1 PUF domain R8-RFG (Homo sapiens, UniProt Q14671 828-1176, N1122R;Y1123F;Q1126G)
# Method in brief: as §1
# PUM1 PUF domain R8-PFW = PUM1 PUF domain R8-PFW (Homo sapiens, UniProt Q14671 828-1176, N1122P;Y1123F;Q1126W)
# Method in brief: as §1
# PUM1 PUF domain R8-THR = PUM1 PUF domain R8-THR (Homo sapiens, UniProt Q14671 828-1176, N1122T;Y1123H;Q1126R)
# Method in brief: as §1
# PUM1 PUF domain R8-KRN = PUM1 PUF domain R8-KRN (Homo sapiens, UniProt Q14671 828-1176, N1122K;Y1123R;Q1126N)
# Method in brief: as §1
# PUM1 PUF domain R5-PGY = PUM1 PUF domain R5-PGY (Homo sapiens, UniProt Q14671 828-1176, C1007P;R1008G;Q1011Y)
# Method in brief: as §1
# PUM1 PUF domain R6-VFA = target: T1, PUM1 PUF domain R6-VFA (Homo sapiens, UniProt Q14671 828-1176, N1043V;Y1044F;Q1047A)
# T1 sequence: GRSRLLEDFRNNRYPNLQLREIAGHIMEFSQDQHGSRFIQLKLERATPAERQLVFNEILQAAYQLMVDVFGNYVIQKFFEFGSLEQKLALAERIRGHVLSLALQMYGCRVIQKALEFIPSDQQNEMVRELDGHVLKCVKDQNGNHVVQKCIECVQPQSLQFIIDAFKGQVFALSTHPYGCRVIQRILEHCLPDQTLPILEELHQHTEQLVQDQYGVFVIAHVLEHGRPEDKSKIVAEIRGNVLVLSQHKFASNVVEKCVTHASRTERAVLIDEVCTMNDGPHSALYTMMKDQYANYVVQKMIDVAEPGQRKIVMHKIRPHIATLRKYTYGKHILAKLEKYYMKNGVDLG
# Method in brief: as §1
# PUM1 PUF domain R3-AKE = PUM1 PUF domain R3-AKE (Homo sapiens, UniProt Q14671 828-1176, C935A;R936K;Q939E)
# Method in brief: as §1
# PUM1 PUF domain R3-RIS = PUM1 PUF domain R3-RIS (Homo sapiens, UniProt Q14671 828-1176, C935R;R936I;Q939S)
# Method in brief: as §1
# PUM1 PUF domain R5-SER = PUM1 PUF domain R5-SER (Homo sapiens, UniProt Q14671 828-1176, C1007S;R1008E;Q1011R)
# Method in brief: as §1
# PUM1 PUF domain R5-RSC = PUM1 PUF domain R5-RSC (Homo sapiens, UniProt Q14671 828-1176, C1007R;R1008S;Q1011C)
# Method in brief: as §1
# PUM1 PUF domain R5-AKR = PUM1 PUF domain R5-AKR (Homo sapiens, UniProt Q14671 828-1176, C1007A;R1008K;Q1011R)
# Method in brief: as §1
# PUM1 PUF domain R4-TNQ = PUM1 PUF domain R4-TNQ (Homo sapiens, UniProt Q14671 828-1176, N971T;H972N)
# Method in brief: as §1
# PUM1 PUF domain R4-NNW = PUM1 PUF domain R4-NNW (Homo sapiens, UniProt Q14671 828-1176, H972N;Q975W)
# Method in brief: as §1
sequence,measurement,setting,value
GGCUAGAACUAGUGGAUCCCCCGGCGCCCGGCGGCUCGAGCCCGGGUAAGUGUAAAUCGUCUGCAUGCCGCCGGGCGCCAUGCCUGCAGGUCGACUCUAGAAAACAUG,binding signal,PUM1 PUF domain R1-HMR,3.35 log2 enrichment (interaction score)
GGCUAGAACUAGUGGAUCCCCCGGCGCCCGGCGGCUCGAGCCCGGGUAAGUGUGAAUAGUCUGCAUGCCGCCGGGCGCCAUGCCUGCAGGUCGACUCUAGAAAACAUG,binding signal,PUM1 PUF domain R5-DFT,3.29 log2 enrichment (interaction score)
same,binding signal,PUM1 PUF domain R5-SVS,3.48 log2 enrichment (interaction score)
same,binding signal,PUM1 PUF domain R5-DHA,2.38 log2 enrichment (interaction score)
GGCUAGAACUAGUGGAUCCCCCGGCGCCCGGCGGCUCGAGCCCGGGUAAGCGUAAAUAGUCUGCAUGCCGCCGGGCGCCAUGCCUGCAGGUCGACUCUAGAAAACAUG,binding signal,PUM1 PUF domain R8-KYT,2.81 log2 enrichment (interaction score)
same,binding signal,PUM1 PUF domain R8-RNR,2.37 log2 enrichment (interaction score)
same,binding signal,PUM1 PUF domain R8-RFG,6.69 log2 enrichment (interaction score)
same,binding signal,PUM1 PUF domain R8-PFW,3.6 log2 enrichment (interaction score)
same,binding signal,PUM1 PUF domain R8-THR,3.22 log2 enrichment (interaction score)
GGCUAGAACUAGUGGAUCCCCCGGCGCCCGGCGGCUCGAGCCCGGGUAAGUGUAAAUAGUCUGCAUGCCGCCGGGCGCCAUGCCUGCAGGUCGACUCUAGAAAACAUG,binding signal,PUM1 PUF domain R8-KYT,2.68 log2 enrichment (interaction score)
same,binding signal,PUM1 PUF domain R8-KRN,2.98 log2 enrichment (interaction score)
same,binding signal,PUM1 PUF domain R5-PGY,4.47 log2 enrichment (interaction score)
same,binding signal,PUM1 PUF domain R6-VFA,2.89 log2 enrichment (interaction score)
same,binding signal,PUM1 PUF domain R8-RNR,0.57 log2 enrichment (interaction score)
same,binding signal,PUM1 PUF domain R8-RFG,4.85 log2 enrichment (interaction score)
same,binding signal,PUM1 PUF domain R8-THR,2.7 log2 enrichment (interaction score)
GGCUAGAACUAGUGGAUCCCCCGGCGCCCGGCGGCUCGAGCCCGGGUAAGUGUAAGUAGUCUGCAUGCCGCCGGGCGCCAUGCCUGCAGGUCGACUCUAGAAAACAUG,binding signal,PUM1 PUF domain R3-AKE,2.98 log2 enrichment (interaction score)
same,binding signal,PUM1 PUF domain R3-RIS,3.17 log2 enrichment (interaction score)
GGCUAGAACUAGUGGAUCCCCCGGCGCCCGGCGGCUCGAGCCCGGGUAAGUGUCAAUAGUCUGCAUGCCGCCGGGCGCCAUGCCUGCAGGUCGACUCUAGAAAACAUG,binding signal,PUM1 PUF domain R5-SER,3.79 log2 enrichment (interaction score)
same,binding signal,PUM1 PUF domain R5-RSC,3.02 log2 enrichment (interaction score)
same,binding signal,PUM1 PUF domain R5-AKR,5.56 log2 enrichment (interaction score)
GGCUAGAACUAGUGGAUCCCCCGGCGCCCGGCGGCUCGAGCCCGGGUAAGUGUUAAUAGUCUGCAUGCCGCCGGGCGCCAUGCCUGCAGGUCGACUCUAGAAAACAUG,binding signal,PUM1 PUF domain R5-RSC,3.18 log2 enrichment (interaction score)
same,binding signal,PUM1 PUF domain R5-DHA,4.01 log2 enrichment (interaction score)
GGCUAGAACUAGUGGAUCCCCCGGCGCCCGGCGGCUCGAGCCCGGGUAAGUGUAUAUAGUCUGCAUGCCGCCGGGCGCCAUGCCUGCAGGUCGACUCUAGAAAACAUG,binding signal,PUM1 PUF domain R4-TNQ,4.92 log2 enrichment (interaction score)
GGCUAGAACUAGUGGAUCCCCCGGCGCCCGGCGGCUCGAGCCCGGGUAAGUGAAAAUAGUCUGCAUGCCGCCGGGCGCCAUGCCUGCAGGUCGACUCUAGAAAACAUG,binding signal,PUM1 PUF domain R6-VFA,6.94 log2 enrichment (interaction score)
GGCUAGAACUAGUGGAUCCCCCGGCGCCCGGCGGCUCGAGCCCGGGUAAGUGUAAUUAGUCUGCAUGCCGCCGGGCGCCAUGCCUGCAGGUCGACUCUAGAAAACAUG,binding signal,PUM1 PUF domain R3-RIS,3.36 log2 enrichment (interaction score)
GGCUAGAACUAGUGGAUCCCCCGGCGCCCGGCGGCUCGAGCCCGGGUAAGUGUACAUAGUCUGCAUGCCGCCGGGCGCCAUGCCUGCAGGUCGACUCUAGAAAACAUG,binding signal,PUM1 PUF domain R4-NNW,4.15 log2 enrichment (interaction score)
